# Source: PubChem (National Center for Advancing Translational Sciences (NCATS))
# The list is not random: actives were taken first. Their share in the collection is about 2.4%.
# D2 PAM-1: positive allosteric modulators of human D2 dopamine receptor; P14416; HEK293 T-REx D2, calcium flux, EC20 dopamine potentiation; potentiation, % at 10 µM; actives 0.34% (n = 340,000);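 active means potentiation over 3 SD above the plate norm, cut at about 30% in these data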; further: 0% is about no effect
# Target sequence (P14416 whole entry, looked up): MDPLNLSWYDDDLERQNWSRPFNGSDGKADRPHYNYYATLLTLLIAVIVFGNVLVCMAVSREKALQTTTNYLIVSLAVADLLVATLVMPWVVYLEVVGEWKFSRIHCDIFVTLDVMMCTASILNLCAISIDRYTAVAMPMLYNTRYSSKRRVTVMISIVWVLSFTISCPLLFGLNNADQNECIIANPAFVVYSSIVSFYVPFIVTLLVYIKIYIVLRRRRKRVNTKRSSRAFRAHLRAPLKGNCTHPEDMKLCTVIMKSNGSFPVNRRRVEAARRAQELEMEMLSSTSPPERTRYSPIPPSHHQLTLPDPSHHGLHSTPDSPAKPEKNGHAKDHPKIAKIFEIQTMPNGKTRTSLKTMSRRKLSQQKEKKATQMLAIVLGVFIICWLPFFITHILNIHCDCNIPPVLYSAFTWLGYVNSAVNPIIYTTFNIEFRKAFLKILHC
#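 Tetracycline-induced HEK293 T-REx cells force-coupled to calcium signalling expressed D2; compounds were pin-added after a 10 s baseline, read kinetically 180 s, then an EC20 dopamine challenge followed with a further 180 s calcium read.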
# D2 ag-1: human D2 receptor agonism in beta-arrestin assay | activation, % (no concentration beside the values) | actives 0.084% (n = 360,000) | DiscoveRx PathHunter D2 beta-arrestin, luminescence, 90 min; 100% = 57 uM dopamine signal | P14416 | AID 624465; in the data active means activation above about 40%; inconclusive means between about 15% and that limit
#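 DiscoveRx PathHunter D2 beta-arrestin cells (2,100/well) attached overnight, then compound-stimulated 90 min at 37 C in HBSS/10 mM HEPES/0.1% Tween-20 buffer; beta-galactosidase complementation read by luminescence after 1 h at ambient temperature. Dopamine 57 uM final (EC100) as control.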
# D2 PAM-2: positive allosteric modulators of human D2 dopamine receptor. P14416. DiscoveRx D2 beta-arrestin cells, luminescence, 90 min; 100% = 57 uM dopamine signal. potentiation, % (concentration not given with the values). actives 0.23% (n = 360,000); in the data active means potentiation above about 50%; inconclusive means mostly about 30% to 49%
#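 D2 cells co-treated with compound plus 50 nM dopamine (EC20) for 90 min at 37 deg C to detect potentiation. Beta-arrestin recruitment was read as enzyme-fragment luminescence after 1 h at ambient temperature. Full response was set by 57 uM dopamine.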
# D2 ag-2: agonists of human D2 dopamine receptor; P14416; HEK293 T-REx D2 cells, calcium flux agonist mode; activation, % at 2 µM; actives 0.53% (n = 340,000); AID 485358;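 active means activation over 3 SD above normal in the single-dose calcium agonist read, cut at about 30% in these data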; further: 0% is about no effect
#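 Agonism scored from kinetic calcium signal (1 read/sec, 180 s) following compound pin transfer, after a 10 s baseline. Cells: HEK293 Trex line expressing inducible D2 receptor coupled to calcium, dye-loaded after overnight culture at 30 C.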
# D2 antagonist: antagonists of human D2 dopamine receptor; actives 2% (n = 340,000); inhibition, % at 10 µM; HEK293 TREx D2 cells, calcium flux, dopamine EC80; P14416; in the data active means inhibition above about 30%; inactive means below that, where a call was filed; further: 0% is about no effect
#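 Measurement of antagonist activity uses fluorescent calcium dye in inducible HEK293 T-REx D2 cells: 10 s baseline, compound addition with 180 s read, EC80 dopamine addition with a further 180 s read.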
# * hit, by the source's call; ? = inconclusive; nt = no result given.
SMILES,D2 PAM-1,D2 ag-1,D2 PAM-2,D2 ag-2,D2 antagonist
CCN(Cc1ccccc1)C(=O)c1cc(-c2ccccc2)n[nH]1,-6,nt,nt,-1,nt
CN1C(=CC=C2C=C(I)C(=O)C(I)=C2)C(C)(C)c2ccccc21,-4,-2,-1,7,15
Nc1ccccc1C(=O)NCc1ccc(F)cc1,3,2,-2,0,-7
Cc1ccc2c(C)c(C(=O)N3CCN(Cc4ccc5c(c4)OCO5)CC3)oc2c1C,-7,8,-32,0,5
COCCCN(C(=O)Cc1coc2cc(C)c(C)cc12)c1c(N)n(Cc2ccccc2)c(=O)[nH]c1=O,5,-1,-2,0,48*
C=CCN(CC=C)Cc1c(C)[nH]c2c(C)c(C)ccc2c1=O,31*,-4,-6,0,6
CCOc1ccc(NC(=O)CSc2oc(-c3ccc(F)cc3)nc2S(=O)(=O)c2ccc(C)cc2)cc1,0,nt,nt,0,nt
COc1ccc(NC(=O)CSc2[nH]c(=O)cc(C)c2C#N)cc1OC,11,-1,0,0,34*
CCOc1ccc(CCNC(=O)c2ccc(-c3nc(COc4ccc(C)cc4)c(C)o3)cc2)cc1,-7,nt,nt,0,nt
NC(=O)C1CCCNC1 (stereo unspecified),-12,0,1,2,47*
CC(=O)Oc1ccccc1N(C(C)=O)S(=O)(=O)c1ccc2ccccc2c1,0,-2,-6,1,-12
CCOc1ccc(/C(O)=C2\C(=O)C(=O)N(CCN(C)C)C2c2cccc(OC)c2OC)cc1Cl (stereo unspecified),-4,-2,-35,1,-6
CC1CC(C)(C)N(C(=O)CN2CCN(C)CC2)c2ccccc21 (stereo unspecified),4,-4,-4,0,7
COc1ccc(C(=O)NNC(=O)CSc2nnc(-c3cccnc3)o2)cc1,42*,0,2,0,3
COc1cccc(-c2nnc(SCC(=O)N(C(C)C)C(C)C)o2)c1,31*,-2,-11,0,-1
CC1CCN(CC(O)CN2c3ccccc3Sc3ccccc32)CC1 (stereo unspecified),-26,-6,-56,-2,71*
CCOc1ccccc1CNC(=O)C1CCCN(c2ncnc3onc(-c4ccc(F)cc4)c23)C1 (stereo unspecified),4,nt,nt,nt,nt
Cc1cccc(NC(=O)Cn2nc3c4ccccc4n(Cc4ccccc4)cc-3c2=O)c1,1,nt,nt,0,nt
CCc1ccc(CNC(=O)COc2cc(=O)n(CC)c3ccccc23)cc1,-7,nt,nt,0,nt
O=C(CSc1nnc2scc(-c3ccccc3)n12)c1ccc2c(c1)OCCO2,-8,0,3,-1,31*
COc1cccc(C(=O)C2CCCN(Cc3cccn3-c3cccnc3)C2)c1 (stereo unspecified),-20,1,-11,0,-2
COCCn1c(Cc2ccccc2)nnc1SCC(=O)NC1CC1,12,-6,-4,2,32*
COCCc1nn2c(=O)cc(COC(=O)COc3ccccc3C)nc2s1,6,nt,nt,0,nt
O=C(NCc1nc2ccccc2[nH]1)c1cccc(S(=O)(=O)N2CCOCC2)c1,-2,-3,-9,0,38*
O=c1cc(CSc2nnc(COc3ccccc3)n2-c2ccccc2)c2ccccc2[nH]1,-1,0,-12,-1,3
SMILES,D2 PAM-1,D2 ag-1,D2 PAM-2,D2 ag-2,D2 antagonist
Cc1csc(NC(=O)c2ccc3ccccc3n2)n1,16,-1,-7,7,10
COc1cc(OC)c(NC(=O)CCc2nc(C3=CCN(Cc4cccc(Cl)c4)CC3)no2)cc1Cl,11,nt,nt,0,nt
C=C1C(=O)C=C2CN(C(=O)c3ccccc3)[C@@](Cc3ccc(F)cc3)(C(=O)OC)[C@@H]12,9,-9,-24,24,44*
Cc1ccc(NC(=O)CSc2nnc(COc3ccc(Cl)cc3)o2)cc1,6,nt,nt,-1,nt
COc1cccc2sc(N(CCN(C)C)C(=O)/C=C/c3cccs3)nc12,-19,1,-22,0,-6
CC(=O)Nc1ccc(OCC(O)Cn2c(C)nc3ccccc32)cc1 (stereo unspecified),23,0,-10,1,-6
CN1c2ccccc2-c2nc(SCC(=O)Nc3ccccc3)ncc2S1(=O)=O,-6,nt,nt,0,nt
COc1ccc(C(CNC(=O)CCNS(=O)(=O)c2ccc(Br)cc2)N2CCCC2)cc1 (stereo unspecified),16,-6,-37,0,-21
CC(C)N(C(=O)CSc1nnc(CNc2ccc(F)cc2)o1)C(C)C,77*,2,8,1,-14
Cc1cccc(C)c1Nc1c(-c2ccccc2Cl)nc2cnccn12,16,nt,nt,-1,nt
O=C(O)CCSc1nc2ccccc2s1,8,-1,0,2,5
Cc1oc2ccc(O)cc2c1C(=O)c1ccc([N+](=O)[O-])cc1,1,7,54*,0,-3
CC1c2ccccc2SC(CCCN(C)C)c2ccccc21 (stereo unspecified),-27,-2,-39,6,50*
Cc1cnc(C(=O)Nc2ccc(S(=O)(=O)N(C(C)C)C(C)C)cc2)cn1,3,4,-3,0,27
Cc1ccc(NC(=O)[C@@H]2CCCN2S(=O)(=O)c2ccccc2F)cc1,1,-2,2,1,-12
C=CCN(CC=C)CCOc1ccc(C)cc1[N+](=O)[O-],-23,1,-6,-1,38*
O=C(c1ccc(Br)c([N+](=O)[O-])c1)N1CCN(Cc2ccccc2)CC1,4,0,-5,1,-5
Cc1ccc(C(C(=O)NC2CCCC2)N(C(=O)Cc2cccs2)c2ccc3c(c2)OCCO3)cc1 (stereo unspecified),-8,-5,-7,2,48*
CC(C)CNC(=S)Nc1ccccc1F,34*,-3,-11,-1,-3
c1ccc(Cc2cc[n+](Cc3ccccn3)cc2)cc1,9,-2,-2,0,42*
CCC(CC)C(=O)N(c1ccc(F)cc1)C1C=CS(=O)(=O)C1 (stereo unspecified),1,2,-7,1,73*
CSc1ccc(/C=N\Nc2nncn2N)cc1,2,43*,-3,0,4
COc1ccc(C(CNC(=O)C(C)Oc2ccc(Br)cc2)N2CCCCC2)cc1 (stereo unspecified),-22,-5,-6,1,78*
Cc1oc2ncn(CC(C)C)c(=O)c2c1C(=O)NCCCN1CCCCC1C (stereo unspecified),-4,nt,nt,nt,nt
CCN1CCN(C2=CC3=CC(=C(C#N)C#N)CCC3CC2)CC1 (stereo unspecified),-33,4,-11,142*,79*
CC1=C(C(=O)Nc2cccnc2)C(c2ccc(F)cc2)n2nc(SCc3ccccc3)nc2N1 (stereo unspecified),4,nt,nt,-2,nt
COc1ccc(C2CC(c3ccccc3)=NN2C(=O)COC(=O)c2cc(S(=O)(=O)N3CCOCC3)ccc2Cl)cc1 (stereo unspecified),2,-1,-11,2,32*
O=C(c1cccc(Cl)c1)N1CCC(c2nc3c(nnn3Cc3ccc(F)cc3F)c(=O)[nH]2)CC1,11,nt,nt,1,nt
